Screening data (PubChem)
BoNT-A LC inh2: BoNT/A light chain protease inhibitors, primary screen, biochemical, flow cytometry, MLPCN library | Botulinum neurotoxin type A light chain protease (Clostridium botulinum A str. ATCC 3502) | multiplex microsphere protease substrate cleavage | inhibition, % at 10 µM | 0.17% of 360,000 active; also: plate controls were buffer without enzyme for full effect and enzyme alone for no effect
Autofluor counter: counter-screen for toxin protease inhibitors: compound fluorescence; fluorescence intensity (test concentration not listed); 3.1% of 360,000 active; compound autofluorescence counterscreen, microsphere flow cytometry; hits give high values; AID 624483; in the data active = fluorescence intensity above about 16000; inconclusive = no clear call, values can overlap the other calls
SARS 3CLpro inh-1: SARS-CoV 3CLpro protease inhibitors, primary screen, biochemical, quenched FRET | recombinant SARS-CoV 3CLpro, quenched FRET peptide cleavage | Replicase polyprotein 1ab (Severe acute respiratory syndrome coronavirus), P0C6X7 | inhibition, % at 6 µM | 0.14% of 290,000 active | AID 1706, 2009; in the data active = inhibition above about 12%
Anthrax LF prot: Bacillus anthracis LF protease inhibitors, primary screen, biochemical, multiplex microsphere, MLPCN library. Lethal factor (Bacillus anthracis), P15917. multiplex microsphere protease cleavage assay. inhibition, % at 10 µM. 0.12% of 360,000 active. AID 588501, 2011; also: plate controls were buffer without enzyme for full effect and enzyme alone for no effect
BoNT F protease: BoNT/F light chain protease inhibitors, primary screen, biochemical, flow cytometry, MLPCN library; Botulinum neurotoxin type F light chain protease (Clostridium botulinum); Multiplex microsphere protease cleavage assay; inhibition, % at 10 µM; 0.22% of 360,000 active; in the data active = inhibition above about 35%, passing the limit was not always enough; inconclusive = no clear call, values can overlap the other calls; also: plate controls were buffer without enzyme for full effect and enzyme alone for no effect
VHR inh abs: VHR1 phosphatase inhibitors, primary screen, biochemical, absorbance, uHTS | Dual specificity protein phosphatase 3 (Homo sapiens), P51452 | recombinant VHR phosphatase, pNPP absorbance | inhibition, % at 13.3 µM | 0.52% of 290,000 active | AID 1654, 2009; in the data active = inhibition above about 50%
SARS 3CLpro inh-2: confirmation of SARS coronavirus 3C-like protease inhibitors, retest, confirmation, biochemical; shares compounds with SARS 3CLpro inh-1; QFRET protease activity assay, 3CLpro; inhibition, % at 6 µM; 36% of 380 active; AID 1879, 2009; in the data active = inhibition above about 13%
Starred values were filed as active, the others as inactive; ? = inconclusive; / = not tested or not shown. An excerpt weighted towards active compounds, which were near 3.9% of everything screened. Rule as the data show it, unless noted: active = inhibition above about 30%; inconclusive = no clear call, values can overlap the other calls; inactive = below that.

SMILES	BoNT-A LC inh2	Autofluor counter	SARS 3CLpro inh-1	Anthrax LF prot	BoNT F protease	VHR inh abs	SARS 3CLpro inh-2
Nc1ncc(Br)cc1S(=O)(=O)Nc1cc(C(F)(F)F)cc(C(F)(F)F)c1	-0.4	5220	22.6*	-2.1	7.3	14.0	15.2*
O=S(=O)(c1ccc(Cl)cc1)N1CCN(c2ncnc3sccc23)CC1	-0.4	7785	/	-6.5	1.0	/	/
Cc1ccccc1-c1nnn(CC(=O)N(C)CC(=O)Nc2ccccc2C(F)(F)F)n1	2.0	5899	/	1.1	1.7	/	/
CC(C)c1ccc(CN2C(=O)NC3(CCCCCC3)C2=O)cc1	-1.1	5844	1.2	-1.5	-2.7	16.6	/
Cc1ccc(/C=C/C(=O)c2cc(Br)ccc2OC(=O)c2ccco2)cc1	-2.6	4043	23.1*	-4.0	-14.1	2.6	32.4*
Cc1cc(C)c(C#N)c(SCCN2CCCCC2)n1	1.2	3345	2.3	8.3	-1.6	37.7	/
Cc1cccc(-n2nc(C)c3c(C(=O)O)cc(-c4cccs4)nc32)c1	-0.8	4197	12.7*	-6.3	-4.7	-15.4	7.9
COc1ccccc1C(=O)Nc1nc2ccccc2s1	1.7	3220	12.9*	9.1	?	12.1	-0.1
CN1CCN2c3ccc(N)cc3CC3(C(=O)NC(=O)NC3=O)C2C1 (configuration not stated)	-9.5	3365	21.9*	-10.3	?	16.5	62.9*
Cc1cc2c(cc1C)C(c1ccccc1F)CC(=O)N2 (configuration not stated)	-1.1	3329	12.6*	-1.0	?	0.1	-1.9
Cc1cscc1-c1nc(NCC2CC2)nc2ccsc12	-0.1	3174	/	4.5	1.7	/	/
Cc1ccccc1C(=O)Nc1ccc(N(C)C)c2ccccc12	6.4	3586	-5.6	13.5	?	21.9	/
COC(=O)C1(C)COP(=O)(Nc2ccc(OC)cc2)OC1 (configuration not stated)	-0.6	5630	/	3.0	4.2	/	/
COc1ccccc1/C=C/C=c1\sc2nc(=O)c(Cc3ccccc3)nn2c1=O	-1.2	3321	6.7	8.4	?	8.4	/
Cn1cc(-c2coc3c(C(=O)NCc4cccs4)cccc23)cn1	-0.3	3929	/	-3.8	-3.5	/	/
O=C(CSc1nc2ccc(Cl)cc2[nH]1)NCCc1ccccc1	1.5	6683	-1.1	-1.1	-4.2	-4.5	/
CCN(Cc1ccccc1)S(=O)(=O)c1c(C)[nH]c(C)c1C(=O)N1CCCCC1	-2.3	5540	-4.2	-2.6	-0.1	-2.2	/
Cc1cccc(CN2CCN(C(=O)CCl)CC2)c1	-0.2	2196	16.0*	-6.7	-2.4	18.1	46.6*
CC(C)(C)NC(=O)/C(=C\c1ccco1)NC(=O)c1cccs1	1.6	10324	-1.5	2.5	6.3	4.7	/
COc1cc(/C=N\NC(=O)Cn2nnc3ccccc32)cc(OC)c1OC	-0.5	2827	37.5*	-1.3	-3.7	12.0	56.6*
Cc1ccc(NC(CNS(=O)(=O)c2ccc(Cl)cc2)c2ccccc2)cc1 (configuration not stated)	-4.4	5870	13.0*	-11.2	-57.7	21.4	7.7
CC(C)c1nc2oc3c(=O)[nH]cnc3c2c2c1COC(C)(C)C2	-0.3	4091	0.4	1.2	-2.3	-22.1	/
O=C(CSc1ccccn1)Nc1nonc1[N+](=O)[O-]	-0.1	3978	41.1*	-0.3	1.8	-6.0	48.8*
O=C(CSc1ccc(F)cc1)Nc1ccc2c(c1)C(=O)NC2=O	-0.2	4428	12.9*	-1.4	0.5	20.6	1.2
Nc1c(C(O)(C(F)(F)F)C(F)(F)F)cc(C(O)(C(F)(F)F)C(F)(F)F)c2ccccc12	0.3	2986	14.4*	-3.3	0.6	7.5	11.5
